# For some assays here: Entries with a potency or affinity are not part of this list.
# Key:
# Set-up in all cases: scale not given: direction of the effect not stated beside the values
# [1] = molecular target: Protein translocase subunit SecA (Escherichia coli (strain K12)) (UniProt P10408); test: Assay to Identify E. coli SecA ATPase Inhibitors; assay type: functional; settings: 30 µM
# [2] = molecular target: T1, Ubiquitin-activating enzyme e1, putative (Leishmania donovani (strain BPK282A1)) (UniProt E9BSI1); test: Leishmania donovani Ubiquitin Activating Enzyme (LdE1); assay type: functional; settings: 30 µM
# T1 sequence (whole entry): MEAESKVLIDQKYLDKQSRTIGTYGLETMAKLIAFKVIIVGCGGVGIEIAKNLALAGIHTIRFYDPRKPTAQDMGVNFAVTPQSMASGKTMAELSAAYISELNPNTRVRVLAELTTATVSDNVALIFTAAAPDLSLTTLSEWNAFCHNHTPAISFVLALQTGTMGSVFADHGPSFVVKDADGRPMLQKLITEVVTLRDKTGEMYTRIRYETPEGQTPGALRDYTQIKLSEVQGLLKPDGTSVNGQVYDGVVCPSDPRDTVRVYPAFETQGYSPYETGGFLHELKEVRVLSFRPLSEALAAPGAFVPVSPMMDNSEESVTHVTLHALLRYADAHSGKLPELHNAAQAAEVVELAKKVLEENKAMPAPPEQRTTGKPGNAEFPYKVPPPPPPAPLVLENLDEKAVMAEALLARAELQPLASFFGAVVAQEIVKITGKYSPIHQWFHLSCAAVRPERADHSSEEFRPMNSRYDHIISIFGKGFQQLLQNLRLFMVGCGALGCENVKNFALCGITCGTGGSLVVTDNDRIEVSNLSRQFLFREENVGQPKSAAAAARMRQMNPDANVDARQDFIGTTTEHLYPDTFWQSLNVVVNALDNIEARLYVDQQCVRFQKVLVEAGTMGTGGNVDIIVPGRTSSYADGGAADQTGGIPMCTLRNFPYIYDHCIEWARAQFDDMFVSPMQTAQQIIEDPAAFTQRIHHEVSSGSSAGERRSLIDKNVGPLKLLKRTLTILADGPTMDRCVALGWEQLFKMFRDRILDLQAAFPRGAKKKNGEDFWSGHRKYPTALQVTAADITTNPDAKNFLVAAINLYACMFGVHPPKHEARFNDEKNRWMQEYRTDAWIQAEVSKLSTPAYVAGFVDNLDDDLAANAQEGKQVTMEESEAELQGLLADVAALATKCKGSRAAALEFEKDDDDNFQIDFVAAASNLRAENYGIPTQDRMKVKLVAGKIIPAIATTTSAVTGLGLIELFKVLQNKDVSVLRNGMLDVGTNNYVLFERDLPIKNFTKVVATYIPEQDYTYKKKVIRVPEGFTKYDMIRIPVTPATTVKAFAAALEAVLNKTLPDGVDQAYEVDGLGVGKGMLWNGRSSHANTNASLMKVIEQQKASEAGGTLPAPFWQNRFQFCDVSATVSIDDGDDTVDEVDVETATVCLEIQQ
# [3] = molecular target: Sialic acid-binding Ig-like lectin 9 (Homo sapiens) (UniProt Q9Y336); test: Hs-Siglec9 ALPHAscreen SOP 20170721; settings: 10 µM
# Trypanosoma cruzi = test: Trypanosoma cruzi phosphomannomutase and mannose-1-phosphate guanylyltransferase assay; assay type: functional; settings: 10 µM
# [4] = molecular target: T2, Arginase-2, mitochondrial (Homo sapiens) (UniProt P78540); test: in vitro enzyme assay to detect the production of urea directly proportional to the activity of Arginase II; assay type: functional; settings: 33.3 µM; note: in the data most compounds retested in dose-response had high values
# T2 sequence (whole entry): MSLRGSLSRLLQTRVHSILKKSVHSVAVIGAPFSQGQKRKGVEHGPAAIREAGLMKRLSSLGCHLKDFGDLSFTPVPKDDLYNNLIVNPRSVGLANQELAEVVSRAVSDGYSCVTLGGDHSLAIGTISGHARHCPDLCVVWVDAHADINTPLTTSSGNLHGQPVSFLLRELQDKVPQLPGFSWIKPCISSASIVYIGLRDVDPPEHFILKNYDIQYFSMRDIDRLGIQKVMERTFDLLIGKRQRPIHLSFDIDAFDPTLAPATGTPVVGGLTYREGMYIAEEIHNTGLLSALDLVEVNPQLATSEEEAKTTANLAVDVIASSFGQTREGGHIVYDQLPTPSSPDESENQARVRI
# [5] = molecular target: T3, Proteasome subunit beta (Trypanosoma cruzi) (UniProt O96673); test: Trypanosoma cruzi proteasome chymotrypsin-like activity (TcProtChymo) assay.; note: in the data most compounds retested in dose-response had high values; assay type: functional; settings: 9.37 µM
# T3 sequence (whole entry): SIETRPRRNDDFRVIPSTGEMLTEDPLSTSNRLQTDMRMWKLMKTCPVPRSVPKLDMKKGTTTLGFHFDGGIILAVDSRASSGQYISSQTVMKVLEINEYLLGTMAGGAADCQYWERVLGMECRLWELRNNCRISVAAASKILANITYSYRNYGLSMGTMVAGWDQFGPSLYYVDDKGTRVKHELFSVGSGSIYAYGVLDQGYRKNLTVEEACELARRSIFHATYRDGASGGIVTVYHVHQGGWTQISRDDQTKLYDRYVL
# Homo sapiens = organism: Homo sapiens; test: To identify inhibition of the IFN signalling (Jak-Stat) pathway via expression of an eGFP reporter gene under the control of an IFN-stimulated response element (ISRE) containing MxA promoter.; assay type: functional; settings: 30 µM
# [6] = molecular target: T4, Tyrosyl-tRNA synthetase, putative (Trypanosoma cruzi (strain CL Brener)) (UniProt Q4DSP6); test: Trypanosoma cruzi tyrosyl tRNA synthetase (TcYRS) _High Tyrosine SOP; assay type: functional; settings: 30 µM; note: in the data most compounds retested in dose-response had high values
# T4 sequence (whole entry): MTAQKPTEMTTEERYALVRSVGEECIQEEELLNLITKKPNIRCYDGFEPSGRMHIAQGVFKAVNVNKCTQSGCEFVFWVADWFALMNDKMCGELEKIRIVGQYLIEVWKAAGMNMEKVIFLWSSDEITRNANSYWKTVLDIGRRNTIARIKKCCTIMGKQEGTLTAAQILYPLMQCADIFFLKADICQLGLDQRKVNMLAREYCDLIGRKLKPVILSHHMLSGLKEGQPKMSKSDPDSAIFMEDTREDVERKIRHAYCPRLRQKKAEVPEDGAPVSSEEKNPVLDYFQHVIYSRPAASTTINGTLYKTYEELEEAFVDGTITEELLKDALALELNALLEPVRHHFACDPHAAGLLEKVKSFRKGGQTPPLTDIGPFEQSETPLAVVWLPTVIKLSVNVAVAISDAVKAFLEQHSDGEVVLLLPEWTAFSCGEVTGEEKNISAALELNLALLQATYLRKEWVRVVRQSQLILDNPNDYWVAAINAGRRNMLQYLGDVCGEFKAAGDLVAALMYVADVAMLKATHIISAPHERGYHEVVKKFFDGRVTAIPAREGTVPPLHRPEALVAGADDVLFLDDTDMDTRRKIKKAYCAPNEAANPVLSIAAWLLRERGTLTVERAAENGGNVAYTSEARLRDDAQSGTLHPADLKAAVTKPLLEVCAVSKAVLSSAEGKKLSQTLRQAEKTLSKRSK
# [7] = molecular target: T4, Tyrosyl-tRNA synthetase, putative (Trypanosoma cruzi (strain CL Brener)); test: Trypanosoma cruzi tyrosyl tRNA synthetase (TcYRS) SOP; assay type: functional; settings: 30 µM
# [8] = molecular target: Chromo domain-containing protein 1 (Saccharomyces cerevisiae (strain ATCC 204508 / S288c) (Baker's yeast)) (UniProt P32657); test: ScCHD-1 Enzyme Inhibition Assay; assay type: functional; settings: 30 µM; note: in the data most compounds retested in dose-response had high values
# Chromo domain-containing protein 1 (Saccharomyces cerevisiae (strain ATCC 204508 / S288c) (Baker's yeast)), sequence (P32657 whole entry, the tested form may be a part): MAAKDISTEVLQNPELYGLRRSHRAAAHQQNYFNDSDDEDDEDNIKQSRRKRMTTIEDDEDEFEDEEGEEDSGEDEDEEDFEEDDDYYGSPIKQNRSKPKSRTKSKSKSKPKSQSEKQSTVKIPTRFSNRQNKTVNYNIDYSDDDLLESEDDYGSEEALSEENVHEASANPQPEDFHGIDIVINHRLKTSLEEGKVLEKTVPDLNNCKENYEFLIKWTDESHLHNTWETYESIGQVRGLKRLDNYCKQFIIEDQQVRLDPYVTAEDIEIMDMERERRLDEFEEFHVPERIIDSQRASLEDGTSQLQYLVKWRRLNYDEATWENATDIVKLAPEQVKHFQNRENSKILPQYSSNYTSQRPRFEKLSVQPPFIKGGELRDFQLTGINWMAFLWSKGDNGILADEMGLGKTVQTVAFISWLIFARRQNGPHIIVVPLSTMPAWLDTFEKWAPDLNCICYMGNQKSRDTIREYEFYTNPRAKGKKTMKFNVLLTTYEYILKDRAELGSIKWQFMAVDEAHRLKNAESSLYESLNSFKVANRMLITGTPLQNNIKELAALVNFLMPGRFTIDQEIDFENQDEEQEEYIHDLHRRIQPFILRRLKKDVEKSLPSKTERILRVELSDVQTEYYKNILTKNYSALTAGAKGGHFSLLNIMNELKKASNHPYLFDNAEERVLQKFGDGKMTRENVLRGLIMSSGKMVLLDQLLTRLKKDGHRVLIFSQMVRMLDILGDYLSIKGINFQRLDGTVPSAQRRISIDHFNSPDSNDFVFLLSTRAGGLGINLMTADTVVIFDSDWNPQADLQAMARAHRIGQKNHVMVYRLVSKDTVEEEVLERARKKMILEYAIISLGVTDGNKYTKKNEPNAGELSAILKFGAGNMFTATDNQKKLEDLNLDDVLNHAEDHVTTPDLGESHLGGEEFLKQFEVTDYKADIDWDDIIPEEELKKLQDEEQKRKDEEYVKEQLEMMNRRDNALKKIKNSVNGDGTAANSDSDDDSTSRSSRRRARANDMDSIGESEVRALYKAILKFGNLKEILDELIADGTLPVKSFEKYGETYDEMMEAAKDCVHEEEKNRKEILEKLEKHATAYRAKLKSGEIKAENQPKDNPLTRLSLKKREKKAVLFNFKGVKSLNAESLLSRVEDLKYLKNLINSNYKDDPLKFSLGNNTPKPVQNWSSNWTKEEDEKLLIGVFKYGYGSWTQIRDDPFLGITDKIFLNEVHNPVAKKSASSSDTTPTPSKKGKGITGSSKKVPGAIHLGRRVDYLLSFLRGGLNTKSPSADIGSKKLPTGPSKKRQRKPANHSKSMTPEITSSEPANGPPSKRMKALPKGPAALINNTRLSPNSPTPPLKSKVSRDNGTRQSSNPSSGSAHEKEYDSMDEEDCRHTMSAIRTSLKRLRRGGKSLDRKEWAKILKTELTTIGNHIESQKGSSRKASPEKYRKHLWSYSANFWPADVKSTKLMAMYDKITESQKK
# Sialic acid-binding Ig-like lectin 9 (Homo sapiens), sequence (Q9Y336 whole entry): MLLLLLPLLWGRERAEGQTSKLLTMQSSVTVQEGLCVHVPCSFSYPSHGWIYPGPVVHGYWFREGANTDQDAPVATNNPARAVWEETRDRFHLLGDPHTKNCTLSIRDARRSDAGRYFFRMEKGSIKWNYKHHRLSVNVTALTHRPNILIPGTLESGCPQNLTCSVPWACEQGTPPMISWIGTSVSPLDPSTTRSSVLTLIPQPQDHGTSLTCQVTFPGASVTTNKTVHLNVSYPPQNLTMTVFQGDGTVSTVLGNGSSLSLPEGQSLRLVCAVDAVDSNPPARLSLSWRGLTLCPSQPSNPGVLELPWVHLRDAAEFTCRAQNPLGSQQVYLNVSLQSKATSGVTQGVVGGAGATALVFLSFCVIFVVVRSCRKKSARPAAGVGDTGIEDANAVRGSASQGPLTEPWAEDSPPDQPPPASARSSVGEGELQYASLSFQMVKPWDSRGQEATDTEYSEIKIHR
# Protein translocase subunit SecA (Escherichia coli (strain K12)), sequence (P10408 whole entry): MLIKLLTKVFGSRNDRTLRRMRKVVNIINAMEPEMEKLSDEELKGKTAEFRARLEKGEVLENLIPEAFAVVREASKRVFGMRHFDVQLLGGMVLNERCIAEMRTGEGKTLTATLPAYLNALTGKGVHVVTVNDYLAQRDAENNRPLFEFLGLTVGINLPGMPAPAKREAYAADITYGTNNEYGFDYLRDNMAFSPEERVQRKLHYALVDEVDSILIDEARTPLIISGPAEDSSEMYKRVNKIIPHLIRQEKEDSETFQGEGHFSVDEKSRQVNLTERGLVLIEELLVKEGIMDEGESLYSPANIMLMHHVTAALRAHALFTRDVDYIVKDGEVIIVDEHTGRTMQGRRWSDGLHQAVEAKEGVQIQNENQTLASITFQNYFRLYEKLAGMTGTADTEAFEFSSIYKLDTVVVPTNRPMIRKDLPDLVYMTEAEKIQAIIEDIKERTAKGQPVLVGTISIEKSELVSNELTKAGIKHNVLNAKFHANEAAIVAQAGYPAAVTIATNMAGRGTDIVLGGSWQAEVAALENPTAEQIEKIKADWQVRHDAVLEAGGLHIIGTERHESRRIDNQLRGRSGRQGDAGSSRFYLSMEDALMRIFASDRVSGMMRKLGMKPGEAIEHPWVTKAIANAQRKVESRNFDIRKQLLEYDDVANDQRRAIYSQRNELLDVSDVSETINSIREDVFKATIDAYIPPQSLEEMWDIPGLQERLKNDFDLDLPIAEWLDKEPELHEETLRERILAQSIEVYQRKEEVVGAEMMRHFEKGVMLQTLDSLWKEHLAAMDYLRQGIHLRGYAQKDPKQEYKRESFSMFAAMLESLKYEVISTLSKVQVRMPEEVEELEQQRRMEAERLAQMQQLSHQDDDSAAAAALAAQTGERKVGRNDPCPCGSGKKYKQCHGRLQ
SMILES,Percent Effect [1] [%],Percent Effect [2] [%],Percent Effect [3] [%],Percent Effect (Trypanosoma cruzi) [%],Percent Effect [4] [%],Percent Effect [5] [%],Percent Effect (Homo sapiens) [%],Percent Effect [6] [%],Percent Effect [7] [%],Percent Effect [8] [%]
Cc1c(F)cc(C(=O)O)cc1S(=O)(=O)Nc1ccc2c(c1)OCCO2,-4.72,5.13,0.878,7.42,-4.51,2.82,-3.86,-5.26,1.21,-2.48
Cc1noc(C)c1CN(C)C(=O)NC1CCN(C2CC2)CC1,-1.46,2.56,0.345,2.91,-0.82,-3.84,-6.08,2.39,8.43,3.21
CC(=O)N1CC(=O)N(c2ccccc2)CC12CCN(CC1CC1)C2 (stereo not given),-11,1.3,22.2,-1.27,-2.02,12.1,15.9,2.63,-5.13,-0.48
Cc1[nH]c2ccccc2c1-c1ccnc(NCCN2CCOCC2)n1,-1.25,5.33,-2.88,-7.83,-7.54,14.8,21.5,-1.58,-2.56,-15.1
Cc1cc(C)n(CC2CCCCN2C(=O)c2ccc3nncn3c2)n1 (stereo not given),-7.43,8,0.804,2.01,-1.77,8.06,6.43,5.79,10.3,-4.66
Cc1ccc(Cl)cc1N1CCC(CNC(=O)CCn2ccnc2)C1 (stereo not given),-4.06,5.13,-8.73,10.8,2.05,12.2,9.72,12.9,22.9,-4.33
CC(=O)N1CCC2(CCN(C(=O)c3ccc(C)c(C(F)(F)F)c3)CC2)C1,-3.18,14.3,1.63,-7.69,7.29,19.5,17.8,7.89,0,-3.98
c1ccc(-c2cnc(CNC3CCCN(c4cccnn4)C3)o2)cc1 (stereo not given),-1.65,-23.1,5.28,6.48,1.23,0.0853,7.96,14.8,22.9,-1.17
c1cncc(N2CCOCC3(CCCN(c4nncs4)C3)C2)c1 (stereo not given),-4.46,-3.9,-2.68,-1.27,-2.02,7.33,2.84,2.63,7.69,3.64
O=C(NCC(=O)N1CCc2ccccc2C1)c1ccoc1,-0.143,15.6,-3.75,-7.46,1.43,18.1,23.4,3.92,9.41,-10.6
Cc1ccc(C(=O)N2C[C@@H](OCC3CCOCC3)[C@H]3OCCC[C@H]32)o1,-3.48,14.3,0.662,4.58,10.9,9.44,6.42,4.74,15.4,18.8
CC(=O)N(Cc1noc(C)n1)C1CCN(CCOc2ccccc2)C1 (stereo not given),-2.68,13,0.712,-1.68,-0.615,17.9,-1.33,7.84,21.2,-7.28
CC(C)n1[nH]c(=O)c2c1NC(=O)CC2c1cccnc1 (stereo not given),0.982,13.5,1.14,0.873,1.75,18.7,23.6,3.72,19.5,-3.39
CCc1nc(C2CCCN2C(=O)c2cc(C3CC3)[nH]n2)no1 (stereo not given),-3.71,5.33,-4.76,-5.02,1.77,-1.44,12.6,3.68,5.13,-6.15
COCCC(=O)N1CCC2(CC1)CC(c1ccccc1)CN(C)C2 (stereo not given),-6.06,5.41,7.24,2.42,1.75,18.7,-4.11,4.79,12.2,-5.37
CC(C)(C)n1ncc2c1NC(=O)CC2c1ccccc1 (stereo not given),-4.86,5.41,5.59,2.23,-3.15,13.2,12.2,3.72,14.6,96
CN(Cc1cccc(F)c1)C(=O)CN1CCOC(Cn2cccn2)C1 (stereo not given),0.367,0,7.99,0.933,0.615,3.86,8.18,3.92,9.41,-0.994
CC(C)(C)c1cn2nc(N3CCC[C@@H]3CO)sc2n1,-2.65,10.3,-1.69,-0.282,2.87,6.57,2.26,2.39,13.2,-0.0525
NC(=O)c1cc(C2CCCN(CCCOc3ccccc3)C2)n[nH]1 (stereo not given),1.07,-15.4,18.7,-0.282,6.15,1.79,0.734,1.44,-1.21,-4.36
CCc1nc(C)c(C(=O)NCCN2CCN(C(C)=O)CC2)s1,-2.42,10.4,4.38,-0.373,1.43,-0.702,15.7,7.84,21.2,-6.18
CCn1ccnc1CN1CCCN(C(=O)c2cccn2C)CC1,-5.36,12.8,-19.1,14,-2.46,8.79,4.83,2.39,20.5,31.3
COc1ncc(C2(O)CCN(Cc3c(F)cccc3F)CC2)c(OC)n1,-3.32,9.33,-4.97,1.97,-4.87,13.3,15.3,2.12,0,-21.1
Cc1ccc(C(N)c2cccc(S(C)(=O)=O)c2)cc1 (stereo not given),-4.76,10.7,8.28,-1.81,5.76,5.34,27,4.74,5.13,-9.27
